Data taken from PubChem BioAssay (NCATS).
Unmarked numbers belong to inactive results. Activity calls are given as the source filed them. Calls follow the shape of the dose curve; as a rule, active = well fitted inhibition curve with a large enough effect; inconclusive = small, poorly fitted or top-dose-only effect; inactive = flat fitted curve, though single readings scatter.

molecular target: Phosphoglycerate kinase, glycosomal (Trypanosoma brucei brucei) (UniProt P07378); assay: qHTS Validation Assay to Find Inhibitors of Phosphoglycerate Kinase (AID 504547); details: enzymatic PGK inhibition, coupled luminescence read-out; series mostly up to 57.5 µM; activity, negative = inhibition: at the top concentration;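 as to activity, negative = inhibition: control wells lack PGK and mark full inhibition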
Sequence (P07378 whole entry, looked up): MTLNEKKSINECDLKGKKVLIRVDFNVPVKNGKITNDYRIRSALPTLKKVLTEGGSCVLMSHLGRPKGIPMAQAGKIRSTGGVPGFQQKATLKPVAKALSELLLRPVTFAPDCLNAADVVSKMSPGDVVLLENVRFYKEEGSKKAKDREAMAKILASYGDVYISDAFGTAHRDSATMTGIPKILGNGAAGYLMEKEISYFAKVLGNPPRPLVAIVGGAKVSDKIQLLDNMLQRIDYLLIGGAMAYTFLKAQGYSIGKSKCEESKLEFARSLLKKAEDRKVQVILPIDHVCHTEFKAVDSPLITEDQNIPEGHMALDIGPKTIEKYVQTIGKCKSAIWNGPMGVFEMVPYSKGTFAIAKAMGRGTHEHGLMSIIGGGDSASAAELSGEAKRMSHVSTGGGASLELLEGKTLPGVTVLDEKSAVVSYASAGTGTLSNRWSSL
From the text: NIH Molecular Libraries Probe Production Network [MLPCN]
NIH Chemical Genomics Center [NCGC]
PI Name: Malcolm Walkinshaw, University of Edinburgh
Several species of the Trypanosomatidae family of parasitic protozoans cause a spectrum of diseases
throughout the tropical and subtropical world. Sleeping sickness, caused by two subspecies of Trypanosoma brucei, is endemic to areas of sub-Saharan Africa, while Chagas disease, a manifestation of Trypanosoma cruzi infection, is prevalent throughout Central and South America. In addition, many species of Leishmania are responsible for a range of cutaneous and visceral diseases, causing ulcers, destructive lesions and kalaazar, a lethal infection of the viscera. Collectively, these organisms infect 30 million people worldwide (~500 million live in endemic areas), and account for ~130,000 deaths annually. Given their debilitating and prevalent nature, trypanosomatid parasites impose a heavy medical, economic and social burden on entire populations, primarily in the developing world. The problem is further exacerbated by the fact that existing treatments have progressed little in the past 50 years, and current drugs show high toxicity and poor efficacy.
Blood-stream stages of T. brucei are entirely dependent on glycolysis as a source of ATP, and the tricarboxylic acid cycle and oxidative phosphorylation are both repressed. Glycolysis in axenically cultured T. cruzi, representing the intracellular pathogenic stage, is also essential for these parasites. […] Previous studies have shown that the glycolytic enzyme, phosphoglycerate kinase (PGK), is a viable target for drugs to kill these parasites.
NCGC Assay Protocol Summary:
Briefly, 3ul of substrate/PGK buffer (columns 1,2,5-48) are dispensed into Greiner white solid bottom 1536-well assay plates; columns 3-4 receive only TEA buffer as 0x PGK controls. Compounds are then transferred via Kalypsys pin tool equipped with 1536-pin array (10nl slotted pins, V&P Scientific, San Diego, CA). Following addition of compound, 1ul of GAPDH (100nM final concentration, all columns) is added to initiate the reaction (this upstream coupling enzyme is necessary for in-well production of PGK substrate, 1,3-bisphosphoglycerate (1,3-BPG), which is unstable and not commercially available). The plates are then incubated at room temperature for 60 minutes. Kinase-Glo Plus reagent is added (2ul) and plates incubated for 10 minutes, before being transferred to a ViewLux high-throughput CCD imager (PerkinElmer) wherein single end-point measurements of luminescence are acquired using a clear filter. All reagents are diluted in an assay buffer consisting of 100mM TEA (pH 7.6), 5mM MgCl2 and 0.01% Tween-20.
Potency is read from the fitted curve at half-maximal effect.

| Structure (SMILES) | activity, negative = inhibition | Potency |
| --- | --- | --- |
| Cc1nc2c(OCc3ccccc3)cccn2c1CC#N | 4.96% | – |
| CCCc1c(OCCCOc2ccc(OCC(=O)O)cc2)ccc(C(C)=O)c1O | 4.15% | – |
| CC(=O)[C@H]1CCC2C3CC=C4C[C@@H](OS(=O)(=O)O)CC[C@]4(C)C3CC[C@@]21C (stereo not given in full) | -2.73% | – |
| O=C1NC(=O)c2cc(Nc3ccccc3)c(Nc3ccccc3)cc21 | 13.8% | – |
| Cc1nc(N=Nc2ccc(S(=O)(=O)O)cc2S(=O)(=O)O)c(COP(=O)(O)O)c(C=O)c1O | 25.4% | – |
| CC1CNCCN1S(=O)(=O)c1cccc2cnccc12 (stereo not given) | 5.97% | – |
| Cn1cc(C(=O)OCC2CCN(CCNS(C)(=O)=O)CC2)c2ccccc21 | 3.04% | – |
| O=c1cc(O)cc(/C=C/c2ccc(O)c(O)c2)o1 | – | 1690 nM (active) |
| CCCCCCC(=O)OC1CC(C)(C)NC(C)(C)C1 | -3.93% | – |
| O=C(O)C1CCNCC1 | 9.04% | – |
| O=[N+]([O-])c1cccc2cn[nH]c12 | 10.6% | – |
| CC1=C(/C=C/C(C)=C/C=C/C(C)=C\C(=O)O)C(C)(C)CCC1 | 1.83% | – |
| N#CC(C#N)=C(N)/C(C#N)=C/c1ccc(O)cc1 | 3.2% | – |
| Nc1nc2ccc(Cl)cc2c2nc(-c3ccco3)nn12 | 8.56% | – |
| COc1ccc(-c2cc3ncc(C)n3c(Nc3ncccc3C(N)=O)n2)cc1OC | 8.58% | – |
| COc1ccc(C(=O)NCc2cccnc2)cc1C(=O)NCc1cccnc1 | 8.95% | – |
| Nc1ccc(N2C(=O)c3ccccc3C2=O)c(Cl)c1 | 6.82% | – |
| COc1cc(CC(=O)O)ccc1O | 6.73% | – |
| CCCn1c(=O)c2c(ncn2C)n(CCC)c1=O | 0.243% | – |
| O=c1[nH]c2cc(Cl)ccc2c(O)c1-c1ccc(Oc2ccccc2)cc1 | 0.243% | – |

| Structure (SMILES) | activity, negative = inhibition | Potency |
| --- | --- | --- |
| COC(=O)C(N)Cc1ccc(Cl)cc1 (stereo not given) | 3.42% | – |
| CC(C)[C@@H]1CC[C@@H](C)C[C@@H]1P(=O)(c1ccccc1)c1ccccc1 | 5.96% | – |
| C=CC1(C)CC(=O)C2(O)C(C)(O1)C(OC(C)=O)C(O)C1C(C)(C)CCC(O)C12C (stereo not given) | -1.64% | – |
| OC[C@H]1NC[C@@H](O)[C@@H]1O | 6.39% | – |
| CCCCOc1cc(CC2CNC(=O)N2)ccc1OC (stereo not given) | 9.39% | – |
| O=c1ccn([C@@H]2O[C@H](COP(=O)(O)OP(=O)(O)O)[C@@H](O)[C@H]2O)c(=O)[nH]1 | 0.575% | – |
| O=c1cc(-c2ccccc2)[nH]c2nc(Cl)ccc12 | 2.47% | – |
| CN1CC(O)C(O)C(O)C1CO (stereo not given) | 11.2% | – |
| N#C/C(=C\c1ccc(O)c(O)c1)C(=O)NCCc1ccccc1 | 5.19% | – |
| C[C@](Cc1ccc(O)c(O)c1)(NN)C(=O)O | 6.18% | – |
| CC(N)(C(=O)O)c1ccc(C(=O)O)cc1 (stereo not given) | 5.76% | – |
| Nc1ncnc2c1ncn2C1CCCC1 | 5.35% | – |
| Cn1c(=O)c2[nH]c(-c3ccc(S(=O)(=O)O)cc3)nc2n(C)c1=O | 15.7% | – |
| Cn1ccnc1 | -3.16% | – |
| NC1CCN(O)C1=O (stereo not given) | 2.49% | – |
| CCN(CC)CCOC(=O)c1cc(Cl)c(N)cc1OC | 8.1% | – |
| COc1cc([C@@H]2c3cc4c(cc3[C@H](O)C3COC(=O)[C@@H]32)OCO4)cc(OC)c1OC (stereo not given in full) | 9.14% | – |
| CC(=O)SC1CC2=CC(=O)CC[C@]2(C)C2CC[C@@]3(C)C(CC[C@@]34CCC(=O)O4)C12 (stereo not given in full) | 8.71% | – |
| C=C1C[C@@]23CC[C@H]4[C@@](C)(CCC[C@@]4(C)C(=O)O)[C@@H]2CC[C@]1(O)C3 | 7.82% | – |
| Cc1nc(N=Nc2cc(S(=O)(=O)O)c3cc([N+](=O)[O-])cc(S(=O)(=O)O)c3c2)c(COP(=O)(O)O)c(C=O)c1O | 1.11% | – |
